# Screens from PubChem BioAssay.
# HPGD block: qHTS Assay for Inhibitors of HPGD (15-Hydroxyprostaglandin Dehydrogenase); Potency, µM, inactives show top-dose activity change, negative = inhibition, usual class: inhibitors; purified HPGD, NADH fluorescence kinetic, PGE2 substrate; 15-hydroxyprostaglandin dehydrogenase [NAD(+)] (Homo sapiens), P15428; hit rate 4.3% among 150,000; active means well fitted inhibition curve with a large enough effect, not every such curve was filed as active; inconclusive means small, poorly fitted or top-dose-only effect, or another doubt; inactive means no such curve, though single readings can be large or run the other way; further: potency means the concentration at half of the fitted maximal effect
#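 NADH formation kinetics: reaction with 30 uM PGE2 and 1 mM NAD+ (final), 20 nM enzyme, Tris-HCl pH 8 with Tween 20, after 15 min compound preincubation at room temperature. Fluorescence change, last versus first of five reads.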
# GLA spleen mod: qHTS Assay for Inhibitors and Activators of Human alpha-Galactosidase From Spleen Homogenate; Alpha-galactosidase A (Homo sapiens), P06280; human spleen homogenate, 4MU-alpha-Gal fluorescence, 40 min; Potency, µM (highest dose often 80 µM), for inactives: at the highest dose activity change, negative = inhibition, actives largely listed as inhibitors; hit rate 0.008% among 240,000; AID 2107, 2009;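 further: potency means the concentration at half of the fitted maximal effect; 0% = enzyme with vehicle and -100% = no enzyme basal signal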
#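 Human spleen homogenate (1 ug) was the enzyme source, with 4-methylumbelliferyl-alpha-D-galactopyranoside (1 mM final) in pH 5.0 citrate buffer with 0.01% Tween-20. Compounds were titrated; after 40 min at 37C, NaOH/glycine stop, 4-MU fluorescence read; AC50 from Hill fits.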
# ALOX12 inhib: qHTS Assay for Inhibitors of 12-hLO (12-human lipoxygenase). Polyunsaturated fatty acid lipoxygenase ALOX12 (Homo sapiens), P18054. purified 12-hLO, xylenol orange hydroperoxide absorbance. Potency, µM (series often up to 57.1 µM), for inactives: at the top dose activity change, negative = inhibition, most hits filed as inhibitors. hit rate 0.12% among 150,000; further: potency means the concentration at half of the fitted maximal effect; nearly all actives have a fitted effect of over 55% in size
# Target sequence (P18054 whole entry, looked up): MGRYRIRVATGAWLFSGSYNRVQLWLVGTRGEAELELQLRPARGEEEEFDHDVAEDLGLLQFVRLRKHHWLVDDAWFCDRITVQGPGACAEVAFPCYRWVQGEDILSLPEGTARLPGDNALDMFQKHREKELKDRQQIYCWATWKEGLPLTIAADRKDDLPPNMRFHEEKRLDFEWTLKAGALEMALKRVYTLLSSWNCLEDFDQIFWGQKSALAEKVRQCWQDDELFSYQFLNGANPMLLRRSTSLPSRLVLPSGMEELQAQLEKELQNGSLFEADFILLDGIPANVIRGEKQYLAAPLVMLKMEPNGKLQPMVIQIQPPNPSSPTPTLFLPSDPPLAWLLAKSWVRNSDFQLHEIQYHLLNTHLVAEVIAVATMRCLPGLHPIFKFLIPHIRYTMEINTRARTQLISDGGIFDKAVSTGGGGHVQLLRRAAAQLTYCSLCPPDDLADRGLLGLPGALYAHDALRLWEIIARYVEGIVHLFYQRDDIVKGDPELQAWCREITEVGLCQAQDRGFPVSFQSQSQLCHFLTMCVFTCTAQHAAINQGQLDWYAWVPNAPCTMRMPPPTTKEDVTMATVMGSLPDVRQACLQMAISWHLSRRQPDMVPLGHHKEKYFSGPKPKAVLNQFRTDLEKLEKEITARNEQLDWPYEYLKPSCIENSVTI
#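 Purified human 12hLO (150 nM final) was preincubated with compounds for 15 min at room temperature in 25 mM Hepes pH 7.0, 0.01% Triton X-100, then reacted with 40 uM arachidonic acid for 30 min. Hydroperoxide was detected with ferrous iron/xylenol orange.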
# PNC inhibitor: High Content Assay for Compounds that inhibit the Assembly of the Perinucleolar Compartment | hit rate 3.1% among 140,000 | activity change (PNC), negative = inhibition, % at 10 µM | PC3M PTB-GFP, PNC prevalence imaging, 16 h; stronger effect = lower value | AID 2417, 2010;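 active means readout at or below -70, meaning at least 70% loss of cells showing the perinucleolar compartment, a nuclear body marking cancer cells; inconclusive means readout between -30 and a set limit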;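 further: plate controls were DMSO wells for no effect and camptothecin positive control wells for full effect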
#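 Compounds are pinned in duplicate onto adhered PC3M cells stably expressing GFP-tagged PTB and incubated 16 h at 37 C. Cells are then fixed, nuclei stained with Hoechst, and PNC-positive cells counted.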
# ALDH1A1 block: qHTS Assay for Inhibitors of Aldehyde Dehydrogenase 1 (ALDH1A1); Aldehyde dehydrogenase 1A1 (Homo sapiens), P00352; Potency, µM (series often up to 75.3 µM), for inactives: at the highest dose activity, negative = inhibition, actives largely listed as inhibitors; hit rate 7.3% among 220,000; AID 1030, 2008; Purified ALDH1A1, NADH fluorescence, propionaldehyde substrate; active means well fitted inhibition curve with a large enough effect, not every such curve was filed as active; inconclusive means small, poorly fitted or top-dose-only effect, or another doubt; inactive means no such curve, though single readings can be large or run the other way;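 further: potency means the concentration at half of the fitted maximal effect; plate controls were no enzyme wells and a reference inhibitor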
# GLA inh pH 4.5: qHTS Assay for Inhibitors of Human alpha-Galactosidase at pH 4.5. 230,000 tested, under 10 active. activity change, negative = inhibition, % at 105 µM. purified enzyme, 4-MU-alpha-Gal fluorescence, pH 4.5. AID 1467, 2008. Alpha-galactosidase A (Homo sapiens), P06280;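 further: 0% = full activity with enzyme and -100% = basal without enzyme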
# Starred values were filed as active, the others as inactive; ? = inconclusive; . = no result given; ! = a repeat was not active; [ ] = remark or other dose. Rows were chosen to be rich in hits. Some 10% of all compounds tested hit in one or more screens of this group. Unless noted, the call rests on the fitted dose curve; in most records, active means well fitted curve in the direction sought with a large enough effect; inconclusive means small, poorly fitted or top-dose-only effect, or another doubt; inactive means no such curve, though single readings can be large; an effect the other way counts as inactive or inconclusive. Unless noted, on the % scale 0 is the no-effect control and ±100 the full control effect.
SMILES,HPGD block,GLA spleen mod,ALOX12 inhib,PNC inhibitor,ALDH1A1 block,GLA inh pH 4.5
CCCCN(C(=O)Cc1cccs1)c1nnc(-c2cccnc2)s1,-14%,-4%,-5%,-13,18µM*,1
COc1cc(/C=N/NC(=O)c2cc(-c3ccccc3)n[nH]2)cc(OC)c1OC,?,.,-5%,.,?,.
Cc1ccccc1NS(=O)(=O)c1ccc2c(c1)n(C)c(=O)n2C,.,5%,.,.,?,-2
C[C@@H]1CC2(OC(O)[C@]3(C)O[C@H]23)O[C@H]2C[C@@]3(C)[C@@H]4CC[C@H]5C(C)(C)C(O[C@@H]6OC[C@@H](O)[C@H](O)[C@H]6O)CC[C@@]56C[C@@]46CC[C@]3(C)[C@@H]12 (some centres not stated),0%,-17%,-3%,.,-2%,.
CCSc1ccccc1C(=O)Nc1cccnc1,-13%,-5%,0%,-100*,11%,4
CCN(CC)c1ccc(CNc2ccc(Br)cn2)cc1,-19%,-3%,8%,-14,7.1µM*,6
N#C/C(=C\NC(=S)c1ccncc1)c1nc2ccccc2s1,-17%,.,1%[11.4 µM],.,?,.
COC(=O)[C@@]1(Cc2ccc(OC)cc2)[C@H]2c3cc(C(=O)N4CCCC4)n(Cc4cc(F)c(F)c(F)c4)c3C[C@H]2CN1C(=O)c1ccccc1,-13%,-1%,-7%,.,-3%,-3
O=C(Nc1nccs1)c1ccc(COc2ccccc2Br)o1,-25%,0%,-4%,-88*,2%,4
O=C(CSc1nnc(CNC(=O)c2cccs2)o1)Nc1ccccc1,.,-11%,.,.,5%,-11
Cn1cccc1C(C#N)(CC#N)c1cccc(F)c1C#N (configuration not stated),.,-6%,.,.,9%,0
O[C@@H](c1cc(-c2ccccc2)nc2c1ccc1ccccc12)C1CCCCN1 (some centres not stated),-11%,.,.,.,0%[13.5 µM],.
Cc1nc(SCC(=O)Nc2ccnc3ccccc23)n[nH]1,-10%,3%,5%,6,18µM*,4
Clc1cccc(CSc2ccc(-c3ccco3)nn2)c1,.,-10%,.,.,25µM*,-13
CNC(=O)C1CC(=O)N/C(=N/N=C(\C)c2cccs2)S1 (configuration not stated),-11%,-1%,-2%,73,1%,-6
O=C(c1cc(C(F)(F)F)cc(C(F)(F)F)c1)N1CCC2(CC1)CCN(c1ccccc1)CC2,-5%,-3%,2%,.,0%,.
O=C(N/N=C/c1cccs1)c1cccc(NC(=O)c2ccccc2Cl)c1,-15%,-6%,-5%,16,16µM*,-2
O=C(C1CC1c1ccccc1)N1CCN(c2cccc(Cl)c2)CC1 (configuration not stated),-7%,0%,-18%,12,20µM*,-3
CCOc1cccc2cc(C(=O)N3CCc4ccccc4C3)c(=O)oc12,4.5µM*,6%,-9%,28,-12%,-5
O=C(NNC(=S)NC1CCCCC1)c1ccc(Cl)s1,.,3%,.,.,-8%,0
CC(=O)NS(=O)(=O)c1ccc(NC(=O)COc2ccc(C(=O)c3ccccc3)cc2)cc1,25µM*,-15%,-2%,-12,10µM*,3
CCOC(=O)N1CCN(C(=O)C2CCN(Cc3ccc(O)c(OCC)c3)CC2)CC1,.,11%,.,.,?,-3
O=C(NC(=S)Nc1ccccc1N1CCCCC1)c1ccccc1,.,-5%,.,.,19µM*,-15
O=C(O)CSCCc1ccccc1,2%,.,-2%[11.4 µM],.,12%[13.5 µM],.
COCCn1nnnc1C(c1ccc(C)cc1)N1CCN(Cc2ccc3c(c2)OCO3)CC1 (configuration not stated),.,-2%,-8%,9,-5%,8
SMILES,HPGD block,GLA spleen mod,ALOX12 inhib,PNC inhibitor,ALDH1A1 block,GLA inh pH 4.5
Cc1ccc(C)c(NC(=O)CSc2nc3c(c(=O)n2C)SC(C)C3)c1 (configuration not stated),-17%,-3%,2%,-20,-8%,1
COc1cscc1C(N)=O,.,-12%,.,.,4%,-8
O=C(O)/C=C\C(=O)Nc1ccccc1C(=O)N1CCN(c2ccc(Cl)cc2)CC1,-2%,4%,-8%,-25,4%,0
COc1c(O)cc2c(=O)oc3c(OC)c(O)cc4c(=O)oc1c2c34,5µM*,7%,.,.,?,-1
CCCCN(C(=O)CN1CCOCC1)c1c(N)n(CC(C)C)c(=O)[nH]c1=O,.,3%,-6%,-81*,10%,2
O=C(CSC(=S)N1CCN(c2ccccc2)CC1)Nc1nc(-c2ccccc2)c(-c2ccccc2)o1,-12%,-10%,-2%,16,1%,8
O=C(C1CCC(CNS(=O)(=O)c2cccs2)CC1)N1CCCCC1 (configuration not stated),3.2µM*,-1%,-2%,?,?,1
CCc1nc(C)cn1S(=O)(=O)c1cc(C)c(OC)c(C)c1C,-9%,-5%,7%,-1,25µM*,-16
CCOC(=O)c1c(C)n(C)c2ccc(OCC(O)CN3C(=O)c4ccccc4S3(=O)=O)cc12 (configuration not stated),-16%,4%,-3%,34,2.5µM*,-2
CC[C@H](NC(=O)c1c(C)c(-c2ccccc2)nc2ccccc12)c1ccccc1,-30%,3%,-5%,.,5µM*,-8
OCCNc1ncnc2nc[nH]c12,-12%,.,-1%[11.4 µM],.,1%[13.5 µM],.
O=C(NCCc1ccccc1)c1ccc(Cl)nc1,-14%,-4%,1%,-100*,11%,-1
COc1ccc(CNC(=O)C2=C(C)C(=O)OC23CCC(C)CC3)cc1 (configuration not stated),-8%,-3%,-6%,-8,5.6µM*,-6
O=C(COc1cccnc1[N+](=O)[O-])Nc1ccc(Cl)c(S(=O)(=O)N2CCOCC2)c1,.,-8%,.,.,14µM*,-4
O=C(COC(=O)Cn1cnc2ccccc21)Nc1ccc2c(c1)OCCO2,-6%,2%,-3%,33,28µM*,2
CC(C)(C)C1CCC(=NNC(=O)C(=O)NC2CCCCC2)CC1 (configuration not stated),-13%,-4%,0%,-13,-2%,3
